Target: PLEKHA8
Experiment: pooled miR-30 sensor sort-seq; sequence = guide strand
Conditions: shRNA
Note: reference of the scale not given here.

Sequence | sensor-assay potency score (higher = more potent)
TAATATTTCCAACAAGATCCAT | -0.589
ATTTCCAACAAGATCCATCTTA | 0.673
TTGAATTTCACAGACTGCCATT | -0.888
TATCTACAGAATGAACTTGAAT | -1.22
TTCAGCAAACTCTTTCTCCTTC | 0.589
ATTATCTACAGAATGAACTTGA | 1.24
TTCACAAGTGCTCAACTCCATT | -1.47
TTTCCAACAAGATCCATCTTAA | -0.407
TAATAGGACAATATTCCCCCAC | -0.473
TAGGGCTGTCTGGATATCCTTC | -0.391
AATATTTCCAACAAGATCCATC | -1.17
TTCCATTCCATCTTCCTTCCTT | 0.675

Target: PLEKHB1
Experiment: as above
Conditions: shRNA

Sequence | sensor-assay potency score (higher = more potent)
TTCCCGTAGGTTCACAGTCAGC | -1.99
TGAAGTGGATGAGCACACGGTC | -1.12
TAGGGCGGTCCGTAGTAGCTGC | -0.166
TCGTAGTAGTCTTGGTACGGGC | -1.27
TAGTAGTCTTGGTACGGGCTGT | -0.059
TAGGGCATCATCCTTGGTCTCC | -0.411
TTGAAGTGGATGAGCACACGGT | -0.311
TCATCCTTGGTCTCCGCACAGA | -1.23
TATGTCACGGACATTGAAGTGG | -0.329
TAGTAGCTGCGGACATACGTGG | -1.12
TCTCATCGTGGTAGTATCCCAG | -0.247
TCTGTCTCCACAGCCAGCCGCC | -1.23

Target: PLEKHJ1
Experiment: as above
Conditions: shRNA

Sequence | sensor-assay potency score (higher = more potent)
ATGAACTCGTAGCTGGCCCGAC | -0.947
TGACACTGCTCCTCGCTGCTGC | -0.0748
TTCCTGTAGAAGATGAGGCTTC | 0.247
TCAGGGTCCTCAATGAAGCTGA | -0.114
TTGAACAGAACAAGCACCCTGG | 0.692
TTATTTGAACAGAACAAGCACC | -0.886
TATGCCGAACTGTTCCAGGGGG | -0.541
TTTATTTGAACAGAACAAGCAC | 0.502
TTCGTTCCTGTAGAAGATGAGG | -0.827
TTTGAACAGAACAAGCACCCTG | 0.823
TAGAAGATGAGGCTTCTCCGCA | -0.0375
TGTACATTCATTCAGCACGGGG | -1.25

Target: PLEKHN1
Experiment: as above
Conditions: shRNA

Sequence | sensor-assay potency score (higher = more potent)
TAGCTGGCGCACACCACGCGGA | -1.23
TCCAGGTCCAGGATGTCCGTGC | -1.12
TTCTTGGAGAGCAAGTAGGGGC | -0.773
TGACCGTAGTCCTCGTAGCTGG | -1.04

Source: the OligoGym collection
